Assay results reported in PubChem BioAssay AID488969 (Vanderbilt High Throughput Screening Facility, 2010).
In all, about 110,000 compounds were measured (“z-score”: median about -0.1, highest 2% from about 2 on). For the sample, the highest values were picked, then their nearest neighbours and some compounds at random. The source made the active and inactive calls.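 How the source made its calls: active means z-score in the third read window above 3 or below -3; inactive means the rest.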

target: Metabotropic glutamate receptor 8 (Rattus norvegicus) (UniProt P70579); assay: mGluR8 Gi/Go-coupled signaling modulation – cell-based, rat, thallium flux, HTS, primary screen (AID 488969); conditions: HEK293 rat mGluR8, GIRK (G protein-gated inwardly rectifying potassium channel) thallium flux, FluoZin2; at 10 µM; stronger effect = higher value; submaximal glutamate (EC20) added with thallium
Sequence (P70579 whole entry, looked up): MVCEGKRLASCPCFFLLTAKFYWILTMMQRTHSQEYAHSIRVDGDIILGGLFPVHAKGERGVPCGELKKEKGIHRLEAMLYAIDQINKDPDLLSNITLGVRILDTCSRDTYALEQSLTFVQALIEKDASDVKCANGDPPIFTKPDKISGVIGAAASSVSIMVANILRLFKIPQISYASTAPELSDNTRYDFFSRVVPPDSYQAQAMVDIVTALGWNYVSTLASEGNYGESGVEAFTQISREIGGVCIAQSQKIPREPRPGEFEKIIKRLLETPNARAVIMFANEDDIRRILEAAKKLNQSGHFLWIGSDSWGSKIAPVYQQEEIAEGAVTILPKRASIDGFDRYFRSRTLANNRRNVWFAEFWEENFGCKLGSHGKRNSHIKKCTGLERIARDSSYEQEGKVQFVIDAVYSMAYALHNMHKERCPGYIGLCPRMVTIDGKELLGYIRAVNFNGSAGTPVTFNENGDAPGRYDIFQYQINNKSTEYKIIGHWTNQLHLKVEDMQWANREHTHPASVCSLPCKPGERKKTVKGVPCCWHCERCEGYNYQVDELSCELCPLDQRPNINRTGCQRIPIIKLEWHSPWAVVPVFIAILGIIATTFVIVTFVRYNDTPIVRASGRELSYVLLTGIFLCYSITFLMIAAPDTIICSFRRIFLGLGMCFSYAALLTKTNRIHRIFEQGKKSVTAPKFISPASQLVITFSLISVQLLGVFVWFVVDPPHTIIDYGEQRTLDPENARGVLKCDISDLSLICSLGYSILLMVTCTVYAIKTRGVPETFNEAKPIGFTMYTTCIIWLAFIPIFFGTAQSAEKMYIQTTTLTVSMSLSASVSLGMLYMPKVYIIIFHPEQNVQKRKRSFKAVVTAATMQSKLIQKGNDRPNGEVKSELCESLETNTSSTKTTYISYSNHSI

SMILES	z-score
Cn1cccc1Cc1nnc(SCC(=O)N2CCOCC2)n1-c1ccc(F)cc1	-0.171
Cc1cccc(N(C)C(=O)c2coc(=O)c3ccccc23)c1	-0.042
Cc1ccc(N(CC(=O)NCc2cccnc2)S(C)(=O)=O)cc1C	0.196
CCOc1ccccc1-c1nc(-c2ccncc2)no1	0.0712
NC(=S)N/N=C/c1ccc(C(F)(F)F)cc1	0.721
Nc1ccc(C2(c3ccc(N)cc3)C(=O)Nc3ccccc32)cc1	-0.763
O=S(=O)(N/N=C/c1ccc(OC2CSC2)cc1)c1ccccc1	-0.00217
O=C(Nc1ccc2c(c1)OCCO2)C1CCN(c2cnccn2)CC1	2.51
COc1cc(-c2nnc(SCC(=O)N3CCCC3)o2)cc(OC)c1OC	2.2
COc1ccc(Cn2c(C)c(C)c(C#N)c2NC(=O)Nc2cccc(Cl)c2)cc1	-0.0483
Cc1occc1-c1nnc(SCC(=O)NC(C)(C)C)n1C(C)c1ccccc1 (stereo not given)	0.32
CCCCn1c(SCC(=O)NCc2ccco2)nc2ccccc2c1=O	6.36 (active)
CCCNC1=C(N(C(C)=O)c2cccc(F)c2)C(=O)c2ccccc2C1=O	-1.55
Cc1c(NC(=O)C(C)c2ccc(CC(C)C)cc2)c(=O)n(-c2ccccc2)n1C (stereo not given)	-0.175
CCOCC(=O)Nc1cc([N+](=O)[O-])ccc1C	-0.688
COC(=O)c1ccc2nc(Nc3nc4ccc(F)cc4s3)sc2c1	0.254
C=CCNCc1cccn1-c1sc2c(c1C#N)CCCC2	2.43
O=C(Nc1ccccc1)N(C1=NCCCCS1)c1cccc2ccccc12	-0.463
Cc1cccc(C)c1NC(=O)C(c1cccc([N+](=O)[O-])c1)N(C)C(=O)c1ccccn1 (stereo not given)	-0.125
O=C(Nc1ccc2c(c1)CCC2)C1COc2ccccc2O1 (stereo not given)	0.9
O=C(NC(=S)NCC1CCCO1)c1ccccc1Br (stereo not given)	1.6
Cn1ncc(Br)c1C(=O)OCC(=O)Nc1nc(-c2ccccc2)cs1	-0.654
Cc1ccc(-c2cnc(NC(=O)CCC(=O)N3CCCCC3)n2C)cc1	4.3 (active)
COc1ccc(N/C(C)=C2/C(=O)C(=O)N(CCO)C2c2ccc(Br)cc2)cc1 (stereo not given)	5.05 (active)

SMILES	z-score
O=S(=O)(N/N=C/c1cn(Cc2ccccc2)c2ccccc12)c1ccccc1	-0.216
CCc1ccc2[nH]c(O)c(N=Nc3nc(-c4ccccc4)cs3)c2c1	2.89
COCCCNC(=O)/C(=C\c1cccn1C)NC(=O)c1cccs1	0.0671
Cc1cc(C)n(-c2nc(NCC3CCCO3)c3c4c(sc3n2)COC(C)(C)C4)n1 (stereo not given)	-2
O=C(NCc1ccco1)c1cnn2c(C(F)(F)F)cc(-c3ccccc3)nc12	-0.67
S=c1[nH]nc(-c2ccc(Br)o2)n1Cc1ccccc1	3.42 (active)
O=C(CSc1nnc(-c2ccccn2)n1Cc1ccco1)c1ccccc1	1.88
CN(C)S(=O)(=O)c1cccc(C(=O)NC2CCCc3ccccc32)c1 (stereo not given)	-0.104
CC(C)CCNC(=O)c1ccc(CSCc2cccc(F)c2)o1	-3.86 (active)
Cc1nc(N)nc(OCC(F)(F)C(F)F)c1Br	-0.145
OCCCCNCc1ccc(OCc2ccccc2)cc1	0.0747
COc1cc2cc(C#N)c(SCC(=O)N3CCOCC3)nc2cc1OC	0.593
COc1nc(-c2ccccc2)cc(C(F)(F)F)n1	0.0363
CN(C)CCCOC(=O)c1ccc(Cl)cc1Cl	0.77
OCCN=c1cc(-c2ccccc2)oc2ccc(Cl)cc12	0.389
Cc1csc(SCC(=O)Nc2ncc(Cl)c(C)c2Cl)n1	0.185
O=C(CN1CCCCCCC1)N/N=C/c1ccc(F)cc1F	-0.63
COCCSc1nnc(NC(=O)Cc2cccs2)s1	0.124
CCCCC(=O)Nc1nn(CCC)c2nc3ccccc3cc12	-1.22
O=C(Cn1c(=O)n(Cc2ccccc2)c(=O)c2ccccc21)NCc1ccco1	-1.05
O=C(CCN1C(=O)c2ccccc2C1=O)Nc1ccc(-c2nc3ccccc3o2)cc1	-0.0516
Cc1cc(C)nc(N2CCCC(C(=O)NCC(c3ccccc3)c3ccccc3)C2)n1 (stereo not given)	0.0177
O=C1CCC(/C=C/c2ccccc2)=NN1Cc1ccc(Cl)c(Cl)c1	13.4 (active)
COc1ccc(OCC(=O)NNC(=O)C(=O)Nc2ccc(C)cc2)cc1	2.73

SMILES	z-score
Nc1nc2c(F)cccc2s1	-0.0918
COc1ccc(CCn2c(N)c(S(=O)(=O)c3cccs3)c3nc4ccccc4nc32)cc1OC	-0.349
COc1ccc(CN(C(=O)CO/N=C/c2ccccc2)c2ccccc2C(=O)O)cc1	-0.413
CCn1c(=NC(=O)CSC(C)=O)sc2ccccc21	3.49 (active)
Cc1ccc(NC(=O)N2CCC(C(=O)NCc3ccccc3)CC2)cc1	-0.545
O=C(OC1CCCCC1=O)c1cccc(S(=O)(=O)NCc2ccccc2)c1 (stereo not given)	-0.182
CS(=O)(=O)N(CC(=O)Nc1ccc(F)c(F)c1)c1cccc([N+](=O)[O-])c1	0.348
N=C1/C(=C/c2cccn2-c2cccc([N+](=O)[O-])c2)C(=O)N=C2SC=CN12	-0.207
CCCCOCCCNC(=O)/C=C/c1ccccc1Cl	-0.149
COc1ccc(NC(=O)C23CCC(C)(C(=O)O2)C3(C)C)cc1 (stereo not given)	0.0605
CCCCCN1C2=NCCN2c2ccccc21	0.394
Cc1ccc(-n2c(SCC(=O)N3CC(=O)Nc4ccccc43)nc3ccccc3c2=O)cc1	-0.279
CCCCOc1ccc(CONS(=O)(=O)c2ccc(NC(C)=O)cc2)cc1Cl	-0.176
Nc1ccc(Sc2cnn(-c3ccccc3)c(=O)c2Cl)cc1	-2.01
CCC(NC(=O)Nc1nnc(C(F)(F)F)s1)(C(F)(F)F)C(F)(F)F	0.241
O=C(NC(Nc1nc2ccc([N+](=O)[O-])cc2s1)(C(F)(F)F)C(F)(F)F)c1cccnc1	0.978
Nc1nc(-c2cccnc2)nn1C(=O)c1ccco1	0.31
CSc1nc2ccccc2cc1/C=C(\C#N)c1cccc(C)c1	3.99 (active)
CCOC(=O)c1cnc2c(C)cc(C)cc2c1Nc1ccc(S(=O)(=O)Nc2ncccn2)cc1	-0.378
COc1ccc(Cn2c(O)c(C=Nc3ccc(OC)cc3)c3ccccc3c2=O)cc1	-0.178
Cc1cc(C)c(S(=O)(=O)N(C)CC(=O)N2CCCCC2)c(C)c1	0.255
CN(C)c1ccc(CN(C(=O)COc2ccccc2)C2CCS(=O)(=O)C2)cc1 (stereo not given)	-0.709
